Consider 37 molecules from PubChem BioAssay AID504710 (Sanford-Burnham Center for Chemical Genomics, 2011).

Activity calls are given as the source filed them.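 How the source made its calls: active means inhibition reaching about 16% in any single replicate (limit read from the data); inactive means the rest.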

One may read the inhibition as the relative decrease from the control value, in per cent.

In this assay the target is Hexokinase HKDC1 (Homo sapiens) (UniProt Q2TB90). The assay is described as follows: compounds lowering human HKDC1 activity – biochemical, single concentration, confirmation (AID 504710). The following applies: recombinant HKDC1, G6PDH/diaphorase/resazurin fluorescence; at 20 µM; hits give high values.
Sequence of Hexokinase HKDC1 (Homo sapiens) (Q2TB90 whole entry, looked up): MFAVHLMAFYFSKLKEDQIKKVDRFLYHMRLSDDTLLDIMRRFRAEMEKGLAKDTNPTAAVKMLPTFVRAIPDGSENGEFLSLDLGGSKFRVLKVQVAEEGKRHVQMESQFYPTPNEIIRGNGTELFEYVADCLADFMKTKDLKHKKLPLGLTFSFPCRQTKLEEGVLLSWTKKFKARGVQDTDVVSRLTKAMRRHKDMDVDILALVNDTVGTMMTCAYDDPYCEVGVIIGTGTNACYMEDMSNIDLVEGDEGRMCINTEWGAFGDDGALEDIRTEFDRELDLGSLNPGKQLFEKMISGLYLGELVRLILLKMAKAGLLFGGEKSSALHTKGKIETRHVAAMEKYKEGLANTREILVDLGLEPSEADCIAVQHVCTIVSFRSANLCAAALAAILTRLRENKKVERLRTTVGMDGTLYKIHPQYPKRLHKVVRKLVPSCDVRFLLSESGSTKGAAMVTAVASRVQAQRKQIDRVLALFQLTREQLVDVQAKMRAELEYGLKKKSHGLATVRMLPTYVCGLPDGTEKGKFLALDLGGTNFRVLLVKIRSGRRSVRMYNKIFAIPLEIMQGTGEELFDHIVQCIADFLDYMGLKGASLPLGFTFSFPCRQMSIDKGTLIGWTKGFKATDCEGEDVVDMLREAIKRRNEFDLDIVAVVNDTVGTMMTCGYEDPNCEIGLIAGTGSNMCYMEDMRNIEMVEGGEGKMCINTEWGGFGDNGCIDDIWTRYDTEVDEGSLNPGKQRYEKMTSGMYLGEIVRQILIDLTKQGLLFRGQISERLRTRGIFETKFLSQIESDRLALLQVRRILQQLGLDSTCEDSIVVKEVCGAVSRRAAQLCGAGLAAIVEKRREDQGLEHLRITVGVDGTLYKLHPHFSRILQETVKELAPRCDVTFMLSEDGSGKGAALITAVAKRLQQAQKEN
In the case of `Cc1ccc(N=Nc2ccc(O)c3ncccc23)cc1C`, the inhibition was -40.4% (inactive).
Turning to `O=C1C=C(Nc2ccccc2C(=O)O)c2ccccc2C1=O`, the inhibition is 44.3% (active).
As for `CSc1nc(N)nc2c1ncn2CC(=O)N[C@H](C)c1cccc2ccccc12`, the inhibition was -73.5% (inactive).
Under `NC(=O)C1CCN(C2=C(Cl)C(=O)c3ccccc3C2=O)CC1` stands 73% (active); under `CC(C)Nc1nnc(SCC(=O)Nc2ccc3c(c2)C(=O)c2ccccc2C3=O)s1`, 53.5% (active); under `CCc1ccc(S(=O)(=O)/N=C2/C=C(Sc3ncn[nH]3)C(=O)c3ccccc32)cc1`, 73% (active).
Consider `CC(=O)N(C1=C(Cl)C(=O)c2ccccc2C1=O)c1ccc(C(=O)O)cc1`, for which the inhibition is 64.4% (active).
As for `COC(=O)c1ccc(NCc2cc(O)ccc2O)cc1`, the inhibition is 65.1% (active).
For the molecule `COC1(NS(=O)(=O)c2ccc(Br)cc2)C(C)=CC(=O)C=C1C`, the inhibition was 26.3% (active).
With `Cc1cccc2c(N=NC(=O)c3ccc(NS(=O)(=O)c4cccs4)cc3)c(O)[nH]c12`, the inhibition was 63.2% (active).
Under `S=C(NCc1ccccn1)NN=Cc1ccccn1` stands -45.4% (inactive); under `CC(=NNC(=S)N1CCN(C2CCCCCC2)CC1)c1ccccn1`, -39.9% (inactive).
With `COc1ccc(NC(=O)Cc2c[nH]c3ccccc23)cc1S(=O)(=O)N1CCCCC1`, the inhibition was -35.1% (inactive).
As to `O=C(O)c1ccccc1-c1c2cc(I)c(=O)c(I)c-2oc2c(I)c(O)c(I)cc12`, the inhibition was 43.5% (active).
Turning to `O=C(NC(=S)NNC(=O)c1cnccn1)c1ccc(F)cc1`, the inhibition was -36.1% (inactive).
Under `Cc1cc(C)c(S(=O)(=O)Nc2cc(SCC(=O)O)c(O)c3ccccc23)cc1C` stands 41.5% (active).
For the molecule `CC1(C)C(=O)Nc2ccccc2N1C(=O)COC(=O)c1cc(Cl)cc(Cl)c1`, the inhibition was -50.1% (inactive).
For `S=C(NN=C(c1ccccc1)c1ccccn1)N(Cc1ccccn1)Cc1ccccn1`, the inhibition is -59.4% (inactive).
Consider `COC1=CC(=O)C=C(OC)C1=O`, for which the inhibition is 75.2% (active).
As for `COc1ccc(N2C3=C(CC4=C2CCCC4=O)C(=O)CCC3)cc1`, the inhibition is 47.1% (active).
Consider `CC(OC(=O)c1cc(O)c2ccccc2c1O)C(=O)Nc1ccc(C(N)=O)cc1` (configuration not stated), for which the inhibition is 28.4% (active).
Take `COc1ccc(-c2[nH]c(-c3ccc(SC)cc3)nc2SCC(=O)Nc2nccs2)cc1`: the inhibition is -36.1% (inactive).
As for `O=C(C1=C(c2ccccc2)C(=O)c2ccccc2C1=O)c1ccccc1`, the inhibition was 52% (active).
As to `CCOC(=O)c1ccc(NC2=CC(=O)C(=O)c3ccccc32)cc1`, the inhibition was 27.6% (active).
With `CCCc1nc2oc3c(NCC4CCCO4)ncnc3c2c2c1COC(C)(C)C2` (configuration not stated), the inhibition was 28.9% (active).
With `CC(NC1=CC(=O)c2cccnc2C1=O)C(O)c1ccccc1` (configuration not stated), the inhibition was 43.3% (active).
On to `Cc1ccc(C2=NNC(=Nc3ccc(F)cc3)SC2)cc1`, for which the inhibition was -80% (inactive).
In the case of `CC(=NNC(=S)Nc1cccc(Cl)c1)c1ccccn1`, the inhibition is -63.5% (inactive).
Regarding `CCCCC(=O)NC(c1ccc(N(CC)CC)cc1)c1ccc2cccnc2c1O` (configuration not stated), the inhibition is -59.3% (inactive).
As for `CC(=O)n1cc(N(C(=O)CCl)c2ccc([N+](=O)[O-])cc2)c2ccccc21`, the figure is 40.9% (active); as for `Cc1ccc(N=c2ssnc2Cl)cc1`, -43.7% (inactive); as for `CC(NC(=O)c1sc2cc([N+](=O)[O-])ccc2c1Cl)C(C)(C)C` (configuration not stated), -39.3% (inactive).
Regarding `CCCC(=O)NC1=C(Cl)C(=O)c2ccccc2C1=O`, the inhibition was 81.4% (active).
With `O=C1C=C(N2CCCCC2)c2ccccc2C1=O`, the inhibition is 86.1% (active).
Regarding `Oc1ccc(/C=N/Nc2ncc(Br)cn2)c(O)c1`, the inhibition is 44.6% (active).
Under `CCOC(=O)c1ccc(NC(=O)CSc2n[nH]c(-c3ccncc3)n2)cc1` stands 50.3% (active); under `Cc1ccc(C)c(-n2c3nc(=O)[nH]c(=O)c-3cc3cc([N+](=O)[O-])ccc32)c1`, 39.2% (active).
